The panel holds about 83,000 compounds, 20% with a hit somewhere; the sample as a whole holds those more often.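 Negative percent growth values reflect cell death: -40 means 40% of the cells present at the start died, and -100 means all died.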 Calls of active or inactive are those of the source. The calls were made as follows: active = growth percent below 10; inactive = the rest.
Key:
Assay in all cases: NCI-60 one-dose screen, 48 h (100 = growth as untreated, 0 = no growth, -100 = all killed)
Details in all cases: 10 µM unless noted
NCI-H23 lung = test system: NCI-H23 lung
NCI-H226 lung = test system: NCI-H226 lung
NCI-H322M lung = test system: NCI-H322M lung
HOP-62 NSCLC = test system: HOP-62 NSCLC
NCI-H460 lung = test system: NCI-H460 lung
HOP-92 NSCLC = test system: HOP-92 NSCLC
NCI-H522 lung = test system: NCI-H522 lung
786-0 renal = test system: 786-0 renal
COLO 205 colon = test system: COLO 205 colon
A549/ATCC NSCLC = test system: A549/ATCC NSCLC

Measured: growth

COc1ccc(/C=N/Nc2c3ccccc3nc3ccccc23)cc1
inactive: NCI-H23 lung 88.3% | NCI-H226 lung 83.4% | NCI-H322M lung 101% | HOP-62 NSCLC 98% | NCI-H460 lung 99.5% | HOP-92 NSCLC 90.2% | NCI-H522 lung 90.7% | 786-0 renal 90.8% | COLO 205 colon 103%

O=C(C[C@]1(O)C(=O)Nc2ccc(Br)cc21)c1ccco1
inactive: NCI-H23 lung 97% | NCI-H226 lung 92.9% | NCI-H322M lung 93.8% | HOP-62 NSCLC 106% | HOP-92 NSCLC 102% | NCI-H522 lung 88.3% | A549/ATCC NSCLC 104% | 786-0 renal 108% | COLO 205 colon 106%

Cc1nc2sc(C(=O)Nc3cccc4ccccc34)c(N)c2cc1C(=O)c1ccccc1
active: COLO 205 colon -2.82%
inactive: NCI-H23 lung 40.2% | NCI-H226 lung 68.3% | NCI-H322M lung 62.4% | HOP-62 NSCLC 42.5% | HOP-92 NSCLC 77.6% | NCI-H522 lung 15.5% | A549/ATCC NSCLC 23.5% | 786-0 renal 42.5%

CNCCCNc1nc2ccccc2c2c(=O)c3cc(Cl)ccc3sc12
active: HOP-92 NSCLC 9.37% | COLO 205 colon -84.4%
inactive: NCI-H23 lung 70.1% | NCI-H226 lung 101% | NCI-H322M lung 70.4% | HOP-62 NSCLC 60.5% | NCI-H522 lung 17.6% | A549/ATCC NSCLC 17.8% | 786-0 renal 52.7%

Fc1cccc(CNc2c3ccccc3nc3ccccc23)c1
inactive: NCI-H23 lung 33.9% | NCI-H226 lung 50.6% | NCI-H322M lung 40.2% | HOP-62 NSCLC 47.9% | NCI-H522 lung 37.8% | A549/ATCC NSCLC 29.3% | 786-0 renal 36.4% | COLO 205 colon 17.3%
active: HOP-92 NSCLC -4.06%

C=C[C@@]1(C)CC(=O)[C@@H](C(C)(C)c2cn(C)c3ccc(Br)cc23)C[C@@H]1O[Si](C)(C)C(C)(C)C
inactive: NCI-H23 lung 98.3% | NCI-H226 lung 83.9% | NCI-H322M lung 101% | HOP-62 NSCLC 111% | NCI-H460 lung 101% | HOP-92 NSCLC 83.6% | NCI-H522 lung 94.4% | 786-0 renal 97.4% | COLO 205 colon 104%

COCCn1cc(-c2nc(-c3cc4cccnc4n3C)cs2)c2ccccc21
active: NCI-H522 lung -6.38%
inactive: NCI-H23 lung 39.4% | NCI-H226 lung 60.9% | NCI-H322M lung 41.6% | HOP-62 NSCLC 52.5% | HOP-92 NSCLC 44.1% | A549/ATCC NSCLC 28.9% | 786-0 renal 56.7% | COLO 205 colon 11.9%

CCCCNC(=O)c1ccc2c(c1)nc(-c1ccccc1)n2C1CCCCC1
inactive: NCI-H23 lung 92.3% | NCI-H226 lung 109% | NCI-H322M lung 90.5% | HOP-62 NSCLC 77.3% | NCI-H460 lung 109% | HOP-92 NSCLC 105% | NCI-H522 lung 80.9% | 786-0 renal 92.7% | COLO 205 colon 88.9%

Cc1oc(-c2ccc(Cl)cc2)nc1C1=NN(C(=O)c2ccncc2)C(c2ccccc2)C1 (stereo not given)
inactive: NCI-H226 lung 84.6% | NCI-H322M lung 93.7% | HOP-62 NSCLC 107% | NCI-H460 lung 98.6% | HOP-92 NSCLC 96.1% | NCI-H522 lung 86.6% | A549/ATCC NSCLC 87.7% | 786-0 renal 83.4% | COLO 205 colon 108%

CCCn1c(=S)sc2c(NNC(C)=O)nc(C)nc21
inactive: NCI-H226 lung 97.1% | NCI-H322M lung 101% | HOP-62 NSCLC 78.3% | NCI-H460 lung 101% | HOP-92 NSCLC 89.4% | NCI-H522 lung 90.9% | A549/ATCC NSCLC 89.1% | 786-0 renal 92.2% | COLO 205 colon 126%

CCOC(=O)c1ccc[nH]1
inactive: NCI-H226 lung 99.3% | NCI-H322M lung 84.3% | HOP-62 NSCLC 83.5% | NCI-H460 lung 105% | HOP-92 NSCLC 80.4% | NCI-H522 lung 88.4% | A549/ATCC NSCLC 93% | 786-0 renal 93.1% | COLO 205 colon 134%

Cn1cc(-c2csc(-c3cn(CCCN4CCOCC4)c4ccc(F)cc34)n2)c2cccnc21
inactive: NCI-H226 lung 51.9% | NCI-H322M lung 79% | HOP-62 NSCLC 71.7% | NCI-H460 lung 41% | HOP-92 NSCLC 40.8% | NCI-H522 lung 49.5% | A549/ATCC NSCLC 66.1% | 786-0 renal 57.4% | COLO 205 colon 51.3%

Oc1c(CN2CCC(N3CCOCC3)CC2)cc(Cc2cc(CN3CCC(N4CCOCC4)CC3)c(O)c3ncccc23)c2cccnc12
inactive: NCI-H322M lung 37.6% | HOP-62 NSCLC 19.4% | NCI-H460 lung 10.5% | HOP-92 NSCLC 41.7% | NCI-H522 lung 15.4% | A549/ATCC NSCLC 18.5% | 786-0 renal 25.5%
active: NCI-H226 lung 2.53% | COLO 205 colon 9.1%

CC(C)Cc1nc(Nc2ccccc2)[nH]c(=O)c1C#N
active: HOP-92 NSCLC -14%
inactive: NCI-H226 lung 58.1% | NCI-H322M lung 61% | HOP-62 NSCLC 82.7% | NCI-H522 lung 17.3% | A549/ATCC NSCLC 57.3% | 786-0 renal 72.6% | COLO 205 colon 49.7%

C=CCN=c1sc(-c2ccc3ccccc3c2)cn1NC(=O)c1cc2ccc1CCc1ccc(cc1)CC2
inactive: NCI-H226 lung 75.2% | NCI-H322M lung 97.6% | HOP-62 NSCLC 75.2% | NCI-H460 lung 52.3% | HOP-92 NSCLC 59.6% | NCI-H522 lung 76.4% | A549/ATCC NSCLC 56.1% | 786-0 renal 70.1% | COLO 205 colon 44.5%

Cc1cc(N2CCN(CC(=O)Nc3ccc4c(ccn4Cc4ccccc4)c3)CC2)nc(N2CCOCC2)n1
inactive: NCI-H226 lung 84.3% | NCI-H322M lung 90.4% | HOP-62 NSCLC 91.1% | NCI-H460 lung 95.2% | HOP-92 NSCLC 45.4% | NCI-H522 lung 73.8% | A549/ATCC NSCLC 73.6% | 786-0 renal 84.6% | COLO 205 colon 98.2%

CC1=C2[C@@H](CC1)[C@]1(C)O[C@@](C3CCNCC3)(C[C@H]1OC(=O)CO)[C@H]2OC(=O)/C=C/c1ccccc1
inactive: NCI-H226 lung 92.3% | NCI-H322M lung 105% | HOP-62 NSCLC 94.5% | NCI-H460 lung 94.1% | HOP-92 NSCLC 71.8% | NCI-H522 lung 83.6% | A549/ATCC NSCLC 92.2% | 786-0 renal 86.2% | COLO 205 colon 87.2%

C=C(C)[C@@H]1CC[C@]2(COC3CCCCO3)CC[C@]3(C)[C@H](CC[C@@H]4[C@@]5(C)C=C(C=O)C(=O)C(C)(C)[C@@H]5CC[C@]43C)[C@@H]12 (stereo not given in full)
active: NCI-H226 lung 1.68% | NCI-H322M lung 8.97% | HOP-62 NSCLC -68% | NCI-H460 lung -47.2% | HOP-92 NSCLC -91.6% | NCI-H522 lung -75% | A549/ATCC NSCLC -63.5% | 786-0 renal -86.2% | COLO 205 colon -32%

COC1C(O)CC(OC2CC(OC3CC(O[C@@H]4C(=O)c5c(cc6cc(OC7CC(OC8CC(O)C(O)C(C)O8)C(O)C(C)O7)c(C)c(O)c6c5O)CC4[C@H](OC)C(=O)C(C)=O)OC(C)C3O)OC(C)C2O)OC1C (stereo not given in full)
active: NCI-H226 lung -10.8% | NCI-H322M lung -8.5% | HOP-62 NSCLC -20.1% | NCI-H460 lung 8.4% | HOP-92 NSCLC -6.32% | NCI-H522 lung -35.4% | 786-0 renal 4.33% | COLO 205 colon -47.6%

COc1cccc(-c2cn3nc(-c4cn(C)c5ccccc45)sc3n2)c1
inactive: NCI-H226 lung 89.6% | NCI-H322M lung 96.9% | HOP-62 NSCLC 96.5% | NCI-H460 lung 101% | HOP-92 NSCLC 81.8% | NCI-H522 lung 67.6% | A549/ATCC NSCLC 94.6% | 786-0 renal 104% | COLO 205 colon 108%

CCCCn1c(NC(C)=O)c(S(=O)(=O)c2ccccc2)c2nc3ccccc3nc21
active: HOP-92 NSCLC 4.95%
inactive: NCI-H226 lung 92.5% | NCI-H322M lung 105% | HOP-62 NSCLC 173% | NCI-H460 lung 110% | NCI-H522 lung 94.9% | A549/ATCC NSCLC 97.1% | 786-0 renal 105% | COLO 205 colon 127%

COC(=O)c1ccc2c(c1)c1c(C)c3cnccc3c(C)c1n2C
active: NCI-H226 lung -41.1% | NCI-H322M lung -14% | HOP-62 NSCLC -24.7% | NCI-H460 lung -32.4% | HOP-92 NSCLC -16.6% | NCI-H522 lung -65.1% | A549/ATCC NSCLC -17% | 786-0 renal -63.4% | COLO 205 colon -39.9%

COc1ccc(-c2cc(C(=O)N3N=C(c4ccc(N)cc4)CC3c3ccc(Cl)cc3)c3ccccc3n2)cc1 (stereo not given)
active: NCI-H522 lung -3.25% | COLO 205 colon 2.76%
inactive: NCI-H322M lung 52.4% | HOP-62 NSCLC 36.3% | NCI-H460 lung 12.8% | HOP-92 NSCLC 45.4% | A549/ATCC NSCLC 16.9% | 786-0 renal 25.4%

C#CCOc1cccc(Nc2ncnc3c2ncn3C2CCN(C(=O)CCl)C2)c1 (stereo not given)
active: NCI-H226 lung 1.03% | HOP-62 NSCLC 1.84% | HOP-92 NSCLC -84.5% | NCI-H522 lung -61.3% | 786-0 renal -72.4% | COLO 205 colon -72.5%
inactive: NCI-H322M lung 87.2% | NCI-H460 lung 24.7% | A549/ATCC NSCLC 54.6%

COC(=O)c1c2c(c(C)[n+]([O-])c1C)C(=O)C(NCc1ccccc1)=CC2=O
inactive: NCI-H226 lung 73.3% | HOP-62 NSCLC 67.1% | HOP-92 NSCLC 71.1% | NCI-H522 lung 28.8% | A549/ATCC NSCLC 13.7% | 786-0 renal 60%
active: NCI-H322M lung 7.15% | COLO 205 colon -9.35%

CNCC[C@H](Oc1cccc2ccccc12)c1cccs1
inactive: NCI-H322M lung 98.2% | HOP-62 NSCLC 128% | NCI-H460 lung 104% | HOP-92 NSCLC 52.5% | NCI-H522 lung 81.4% | A549/ATCC NSCLC 96.4% | 786-0 renal 82.9% | COLO 205 colon 102%

O=c1oc2c(cc1-c1ccccc1)c[n+]([O-])c1ccccc21
inactive: NCI-H226 lung 93.5% | NCI-H322M lung 104% | HOP-62 NSCLC 99.2% | HOP-92 NSCLC 86.4% | NCI-H522 lung 98.9% | A549/ATCC NSCLC 98% | 786-0 renal 90.3% | COLO 205 colon 102%

O=CCCCOCc1ccccc1
inactive: NCI-H226 lung 96.5% | NCI-H322M lung 110% | HOP-62 NSCLC 93.2% | NCI-H460 lung 107% | HOP-92 NSCLC 90.6% | NCI-H522 lung 88.5% | A549/ATCC NSCLC 95.3% | 786-0 renal 98.4% | COLO 205 colon 109%

COCC(=O)Oc1cc(-c2ccc(C)cc2C)c(OC(=O)COC)c(-c2ccc(C)cc2C)c1
inactive: NCI-H226 lung 59.8% | NCI-H322M lung 79% | HOP-62 NSCLC 61.5% | NCI-H460 lung 17.4% | HOP-92 NSCLC 66.7% | NCI-H522 lung 30.9% | A549/ATCC NSCLC 43.7% | 786-0 renal 69.6% | COLO 205 colon 48.4%

From PubChem BioAssay (NCI)
